In the library only some 0.92% were active in any assay of this set; here they are far more common.
APE1 inh: qHTS Assay for Inhibitors of the Human Apurinic/apyrimidinic Endonuclease 1 (APE1) | DNA repair nuclease/redox regulator APEX1 (Homo sapiens), P27695 | recombinant APE1, TAMRA/BHQ-2 abasic DNA cleavage fluorescence | Potency, µM (series often up to 65.8 µM), without a hit: top-dose activity change, negative = inhibition, hits mostly inhibitors | actives 0.35% (n = 350,000) | AID 2517, 2012;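 also: plate controls were vehicle for no effect and reference inhibitor for full effect; nearly all actives have a fitted effect of over 55% in size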
Target sequence (P27695 whole entry, looked up): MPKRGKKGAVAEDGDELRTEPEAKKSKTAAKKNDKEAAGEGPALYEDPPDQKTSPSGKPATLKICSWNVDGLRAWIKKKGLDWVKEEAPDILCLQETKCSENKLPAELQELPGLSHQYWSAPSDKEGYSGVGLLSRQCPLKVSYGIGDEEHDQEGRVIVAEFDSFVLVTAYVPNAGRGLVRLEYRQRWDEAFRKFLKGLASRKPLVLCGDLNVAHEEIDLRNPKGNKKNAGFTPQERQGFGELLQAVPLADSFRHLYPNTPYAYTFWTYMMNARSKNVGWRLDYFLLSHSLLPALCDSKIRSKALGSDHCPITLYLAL
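Substrate: short duplex with […] THF abasic site, 5'-TAMRA and 3'-BHQ-2, 50 nM final. APE1 at 0.75 nM, preincubated 15 min RT with compound. Fluorescence increase from first to third read measured activity.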
BLM inh: qHTS Assay for Inhibitors of Bloom's syndrome helicase (BLM). Potency, µM (titrated, usually from 56.1 µM), for inactives: at the highest dose activity change, negative = inhibition, actives largely listed as inhibitors. RecQ-like DNA helicase BLM (Homo sapiens), P54132. actives 0.2% (n = 350,000). recombinant BLM DNA unwinding, fluorescence dequenching;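 also: plate controls were vehicle for no effect and no enzyme for full effect; nearly all actives have a fitted effect of over 35% in size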
RECQ1 inh: qHTS Assay for Inhibitors of RecQ-Like Dna Helicase 1 (RECQ1) | ATP-dependent DNA helicase Q1 (Homo sapiens), P46063 | RECQ1 DNA unwinding, red fluorescence kinetic read | Potency, µM (highest dose often 57.3 µM), for the others: top-dose activity, negative = inhibition, hits mostly inhibitors | actives 0.54% (n = 240,000) | AID 2549, 2010;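 also: plate controls were vehicle for no effect and no enzyme for full effect; nearly all actives have a fitted effect of over 30% in size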
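50 nM RECQ1T1 preincubated 15 min with compound in Tris pH 8.0 buffer with MgCl2, DTT, Tween-20 and 2.5 ug/ml poly(dI-dC); started with 200 nM TAMRA/BHQ-2 forked duplex and 2 mM ATP. Unwinding read as fluorescence (525/598 nm), two reads 2 h apart.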
FEN1 inh: qHTS Assay for the Inhibitors of Human Flap endonuclease 1 (FEN1) | P39748 | Recombinant FEN1 flap cleavage, fluorescence, 15 min | Potency, µM (titrated, usually from 114 µM), for the others: at the top dose activity change, negative = inhibition, hits mostly inhibitors | actives 0.35% (n = 390,000) | AID 588795, 2011; also: nearly all actives have a fitted effect of over 65% in size
Target sequence (P39748 whole entry, looked up): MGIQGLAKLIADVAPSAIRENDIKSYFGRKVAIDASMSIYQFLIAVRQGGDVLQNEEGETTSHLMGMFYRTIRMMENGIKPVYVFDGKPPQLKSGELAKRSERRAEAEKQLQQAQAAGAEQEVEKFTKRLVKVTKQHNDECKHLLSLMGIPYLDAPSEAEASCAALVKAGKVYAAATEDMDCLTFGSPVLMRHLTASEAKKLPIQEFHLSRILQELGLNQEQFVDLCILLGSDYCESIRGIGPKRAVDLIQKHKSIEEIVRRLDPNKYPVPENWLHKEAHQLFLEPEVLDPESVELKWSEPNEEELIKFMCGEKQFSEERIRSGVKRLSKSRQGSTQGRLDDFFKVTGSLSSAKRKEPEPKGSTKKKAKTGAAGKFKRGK
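In this screen, 50 nM flap DNA substrate was added to 10 nM FEN1 pretreated with compound for 15 min at room temperature; cleavage was followed with reads at 0 and 15 min, and Hill fitting gave concentration–response parameters.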
TDP1 inh: qHTS Assay for Inhibitors of Tyrosyl-DNA Phosphodiesterase (TDP1) | actives 0.28% (n = 350,000) | recombinant TDP1, AlphaScreen DNA substrate cleavage | Potency, µM (series often up to 130 µM), without a hit: at the highest dose activity change, negative = inhibition, usual class: inhibitors; also: nearly all actives have a fitted effect of over 40% in size
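Steps: enzyme plus compound, 15 min RT; add biotin/phosphotyrosine-FITC oligonucleotide (15 nM final), react 5 min; add donor/acceptor beads (10 ug/ml final), 10 min; read AlphaScreen. Tdp1 at 1 nM final.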
* hit, by the source's call; i = inactive; ? = inconclusive; · = not tested or not shown; [ ] = dose if it differs, or a comment. Calls follow the shape of the dose curve; as a rule, active = well fitted curve in the direction sought with a large enough effect; inconclusive = small, poorly fitted or top-dose-only effect, or another doubt; inactive = no such curve, though single readings can be large; an effect the other way counts as inactive or inconclusive. Unless noted, % is scaled to controls: 0 for no effect and ±100 for the full control effect; potency is read from the fitted curve at half-maximal effect.

SMILES	APE1 inh	BLM inh	RECQ1 inh	FEN1 inh	TDP1 inh
Cc1ccc2c(c1)c(C)cc[n+]2Cc1ccccc1	6%	6%	-7%	11%	5%
CC(C)CC(=O)Nc1ncc([N+](=O)[O-])s1	-19%	-12%	-7%	1%	·
Cc1cccc(C2=NN(c3ccccc3)[C@H](CO)[C@H]2c2ccc(Cl)cc2)c1	-12%	-13%[75.6 µM]	-21%[81.1 µM]	-8%	-14%[56.1 µM]
O=C(O)CN1C(=O)/C(=C/c2ccc(SCc3ccccc3)o2)SC1=S	28µM*	126%	25µM*	-19%	·
Cc1cc[n+](-c2[nH]c(=O)sc2/C=N/N=C(\[O-])c2ccncc2)cc1	7%	-10%	·	-27%	40µM*
O=S1(=O)N=C(OCc2ccccc2)c2ccccc21	·	·	·	·	1%
Oc1ccc(/C=N/Nc2nc(-c3cccnc3)nc3ccccc23)c(O)c1	?	-23%	-1%	-33%	9%
Nc1ccc(N)c(Cl)c1	?	·	22µM*	·	0%
Brc1cccc[n+]1CCC[n+]1ccccc1Br	·	·	·	79µM*	·
C=CC[C@@H]1[C@H](O)CC[C@@]2(C)[C@H]1CC[C@@H]1[C@@H]2CC[C@]2(C)C([C@H](C)CCCC(C)C)CC[C@@H]12 (some centres not stated)	-7%	·	16%	·	4%
COC(=O)C1(C)C=C2C(=C(c3ccccc3)C(=O)C2C)CN1 (configuration not stated)	-11%	-4%	i	·	5%
Cc1cccc(NC(=O)CNC(=O)c2cccc(-n3cccc3)c2)c1C	1.9µM*	·	·	?	·
Cc1ccccc1C1CC(=O)Oc2cc(C)c(Br)c(C)c21 (configuration not stated)	0%	1%[75.6 µM]	i	·	2%
CCOC(=O)C1=C([Si](C)(C)C)c2ccccc2N(S(=O)(=O)C(F)(F)F)C1C(=O)OCC (configuration not stated)	1%	-8%[75.6 µM]	-6%	·	1%
O=C1c2c(O)cccc2C(C2OC(CO)[C@@H](O)[C@H](O)[C@H]2O)c2cc(CO)cc(O)c21 (some centres not stated)	20%	·	·	9%	2%
Cc1cccc([N+](=O)[O-])c1C	3%	·	6%	·	4%
O=C1OCC2OC(O)C(O)C(O)C2OC(=O)c2cc(O)c(O)c(O)c2-c2c(O)c(O)c3oc(=O)c4c(c(O)c(O)c5oc(=O)c2c3c54)-c2c1cc(O)c(O)c2O (configuration not stated)	0.035µM*	0.71µM*	0.4µM*	·	0.14µM*
O=C(COC(=O)c1cccc(OC(F)F)c1)Nc1ncccn1	-30%	·	·	-2%	45µM*
O=C(O)c1[nH]c2ccccc2c1C(c1cc(Cl)cc([N+](=O)[O-])c1O)c1c(C(=O)O)[nH]c2ccccc12	-2%	-5%	·	79µM*	·
Cc1ccccc1-c1cc(-n2ccnc2)ncn1	2%	0%	1%	·	25µM*
CCn1c(C)c(C)c2cc(C(=O)NCC(C)c3ccccc3)ccc21 (configuration not stated)	·	-7%	·	5%	8%
Cc1ccc(CN(CC(=O)N/N=C/c2ccccc2[N+](=O)[O-])S(=O)(=O)c2ccc(C)cc2)cc1	7%	-9%	5%	-17%	8%
C[N+](C)(C)c1ccc(/C=C/c2ccnc3ccccc23)cc1	·	·	·	45µM*	·
Cc1ccc(NC(=O)c2cccs2)cc1NC(=O)c1cccc(F)c1	19%	-3%	·	-2%	·
CC(C)(C)n1ncc2c(=O)n(Cc3cccc(C(F)(F)F)c3Cl)cnc21	-1%	·	·	-23%	·
SMILES	APE1 inh	BLM inh	RECQ1 inh	FEN1 inh	TDP1 inh
NC(=O)[C@H]1CC2(CC(c3cccc(NC(=O)CC(c4ccccc4)c4ccccc4)c3)=NO2)CN1C(=O)CC(c1ccccc1)c1ccccc1 (some centres not stated)	-4%	-6%	-12%	-15%	-4%
CCCCCCc1cc2cc(-c3nnc(-c4ccccc4OC)o3)c(=O)oc2cc1O	?	?	i	45µM*	-5%
C#CCOCCOCCOCCNc1nc(N2CCN(C(=O)CCCCCCCCCCNC(=O)Cn3cc(C[C@@H](C)O)nn3)CC2)nc(N2CCN(C(=O)CCCCCCCCCCNC(=O)[C@H](CCCCN)n3cc(CCCC(=O)O)nn3)CC2)n1	5%	·	·	1%	6%
Cc1cccc(NC(=O)CN2CCN(C(=O)c3ccc(OCc4cn5ccccc5n4)cc3)CC2)c1C	-8%	·	·	20%	45µM*
CC(=O)NC(=S)Nc1ccc(-c2nc3ccc(C)cc3s2)cc1	-3%	0%	i	3%	4%
COc1ccc(C)cc1NC(=O)COC(=O)c1ccc([N+](=O)[O-])o1	-1%	-2%	-7%	-12%	3%
CCCCCCCCCCCCC/C=C/[C@@H](O)C(CO)NC(C)=O (some centres not stated)	-17%	-14%	-13%	·	-3%
COC1=CC(=O)C(O)=C(CCCCCCC/C=C/CCCCCCCC2=C(O)C(=O)C=C(OC)C2=O)C1=O	·	·	·	20µM*	·
CC[n+]1c(/C=C/c2ccc(N(C)C)cc2)ccc2ccccc21	4%	?	7%	50µM*	3%
O=C(c1ccc(=O)oc1)N1CCCc2ccccc21	32µM*	?	?	56µM*	18µM*
O=[N+]([O-])c1cccc2c(S(=O)(=O)N3CCOCC3)cccc12	11µM*	-8%	·	11%	20µM*
CN(C)c1ccc(C(=C2c3ccccc3-c3ccccc32)c2ccc(N(C)C)cc2)cc1	·	·	·	-5%	·
COc1ccccc1NC(=O)CSc1nc(O)cc(=O)n1-c1ccccc1OC	1%	-2%	-4%	-2%	-2%
CC(C)C1Nc2ccc(C(=O)O)cc2C2C=CCC21 (configuration not stated)	4%	-7%	13%	?	4%
C#CCOCCOCCOCCNc1nc(N2CCN(C(=O)CCCCCCCCCCNC(=O)[C@H](CO)n3cc(CCCSC)nn3)CC2)nc(N2CCN(C(=O)CCCCCCCCCCNC(=O)[C@H](CCCCN)n3cc(CCO)nn3)CC2)n1	-33%	·	·	?	9%
Cc1cc(C)cc(NC(=O)C2CCN(c3cc(C)nc4c(-c5ccc(Cl)cc5)c(C)nn34)CC2)c1	·	0%	·	-3%	-1%
NC(=O)C(=CNc1nc(-c2ccc(Cl)c(Cl)c2)cs1)C(N)=O	0.63µM*	?	3.5µM*	·	6%
O=C(N/N=C/c1cc(Br)c(Br)o1)c1ccc2c(c1)OCCO2	32µM*	3%	?	-22%	1%
CC(=O)Nc1ccc(S(=O)(=O)NCCC(=O)OCC(=O)N2CCN(C(=O)c3ccco3)CC2)cc1	?	-8%	·	-2%	40µM*
Cc1ccc(N=Cc2cc(Cc3ccccc3Cl)cc([N+](=O)[O-])c2O)c(O)c1	-10%	16µM*	?	-32%	11%
CC(C)N1CCc2c(sc(NC(=O)c3nc4ccccc4s3)c2C(N)=O)C1	-3%	-6%	16%	-12%	7%
CCCCCC(=O)Nc1cc(S(=O)(=O)O)cc2cc(S(=O)(=O)O)cc(O)c12	·	·	·	10µM*	·
CCCSc1nc(C)c(-c2csc(C(C#N)=C3CCCC3)n2)cc1C#N	?	-6%	7.9µM*	-18%	-6%
C[n+]1ccc(/C=C/c2ccc([N+](C)(C)C)cc2)c2ccccc21	·	·	·	22µM*	·
